Bioassay records as filed in PubChem.
In the library only some 10% were active in any assay of this set; here they are far more common.
GPT2 inh: Primary qHTS assay for inhibitors of Glutamate pyruvate transaminase 2 (GPT2) | Recombinant GPT2, coupled pyruvate oxidase/HRP Amplex Red fluorescence | Potency, µM (highest dose often 57.7 µM), inactives show at the highest dose activity change, negative = inhibition, actives largely listed as inhibitors | 100,000 compounds, 0.25% hits | AID 1671188, 2021; note: nearly all actives have a fitted effect of over 60% in size
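Inhibition is scored from Amplex Red fluorescence generated when pyruvate oxidase and HRP act on pyruvate released by GPT2. Reactions contain 10ng/uL enzyme, 250uM a-KG and 2mM L-alanine and run 30 min at room temperature.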
NPR1 antag: Natriuretic polypeptide receptor (hNpr1) antagonism - Primary qHTS; Atrial natriuretic peptide receptor 1 (Homo sapiens), P16066; HEK293 hNpr1 GloSensor cGMP, ANP-stimulated luminescence; Potency, µM (doses to about 46.3 µM), for the others: at the top dose activity change, negative = inhibition, actives largely listed as inhibitors; 76,000 compounds, 1.6% hits; calls by dose curve; note: nearly all actives have a fitted effect of over 60% in size
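HEK293 cells stably expressing human Npr1 and cGMP GloSensor pGS-40F, loaded 2 h with 2% GloSensor reagent, given compound 30 min at room temperature. Luminescence read before and 20 min after 0.1 nM hNppA.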
HEK cytotox: Cytotoxic Profiling in HEK 293 Cell Line of Diverse Libraries Using Quantitative High-Throughput Screening; Potency, µM (doses to about 115 µM), for inactives: top-dose activity change, negative = cytotoxicity, hits mostly inhibitors; 94,000 compounds, 6.6% hits; AID 1345083, 2018; HEK 293 viability, ATP luminescence (CellTiter-Glo), 48-72 h; note: nearly all actives have a fitted effect of over 60% in size
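Viability of HEK 293 cells, plated at 250 cells/well, was judged by cellular ATP after compound treatment for 48 or 72 hr. Luminescence was imaged 10 min after CellTiter-Glo addition at room temperature.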
NIH3T3 tox: Cytotoxic Profiling in NIH 3T3 Cell Line of Diverse Libraries Using Quantitative High-Throughput Screening; NIH 3T3 viability, CellTiter-Glo ATP luminescence, 48-72 h; Potency, µM (highest dose often 96.7 µM), for the others: at the top dose activity change, negative = cytotoxicity, most hits filed as inhibitors; 94,000 compounds, 4.3% hits; AID 1345082, 2018; note: nearly all actives have a fitted effect of over 55% in size
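Cytotoxicity was measured by CellTiter-Glo ATP luminescence after 48 or 72 h compound exposure at 37 °C. Mouse NIH 3T3 fibroblasts were seeded at 400 cells/well and dosed by 23 nL pin transfer.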
Luciferase inh: Firefly luciferase inhibition profiling of diverse chemical library using quantitative high-throughput screening; 76,000 compounds, 2.5% hits; AID 1347043, 2019; purified P. pyralis luciferase, luminescence, biochemical; Potency, µM (doses to about 115 µM), actives largely listed as inhibitors; Luciferin 4-monooxygenase (Photinus pyralis), P08659; note: nearly all actives have a fitted effect of over 65% in size
Target sequence (P08659 whole entry, looked up): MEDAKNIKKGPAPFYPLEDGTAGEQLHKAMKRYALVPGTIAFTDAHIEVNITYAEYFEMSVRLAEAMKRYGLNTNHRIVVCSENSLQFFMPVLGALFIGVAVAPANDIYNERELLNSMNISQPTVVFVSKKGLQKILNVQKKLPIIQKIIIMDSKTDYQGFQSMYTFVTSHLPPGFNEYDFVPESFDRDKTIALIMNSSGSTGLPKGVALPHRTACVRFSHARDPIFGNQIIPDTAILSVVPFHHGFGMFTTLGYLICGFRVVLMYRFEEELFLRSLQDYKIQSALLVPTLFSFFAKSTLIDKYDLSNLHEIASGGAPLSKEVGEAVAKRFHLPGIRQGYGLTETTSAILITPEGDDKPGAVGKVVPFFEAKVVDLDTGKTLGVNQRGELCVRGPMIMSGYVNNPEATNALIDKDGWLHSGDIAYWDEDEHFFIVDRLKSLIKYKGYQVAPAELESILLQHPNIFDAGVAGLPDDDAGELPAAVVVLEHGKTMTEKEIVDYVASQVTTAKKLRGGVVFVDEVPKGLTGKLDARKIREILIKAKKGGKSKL
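Inhibitors were tested against purified firefly luciferase in a biochemical, low-substrate format (both substrates at 10uM) and luminescence measured with a CCD imager.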
An asterisk follows results filed as active; ! = a repeat was not active; [ ] = another dose, or the depositor's remark. Unless noted, calls come from the whole dose curve; as a rule, active = well fitted curve in the direction sought with a large enough effect; inconclusive = small, poorly fitted or top-dose-only effect, or another doubt; inactive = no such curve, though single readings can be large; an effect the other way counts as inactive or inconclusive. % is set by controls: 0 for no effect and ±100 for the full control effect; potency is the fitted concentration of half-maximal effect.

What do the screens show for `Cc1nc(-c2ccc(N(C)C)cc2)cc([C@H]2CN3CC[C@H]2C[C@@H]3COC(=O)Nc2ccccc2)n1`?
GPT2 inh: -18%; NPR1 antag: -25%; HEK cytotox: inconclusive; NIH3T3 tox: 4µM*; Luciferase inh: inactive

What do the screens show for `CCC(CC)c1cc([C@H]2CN3CC[C@H]2C[C@@H]3CNC(=O)Nc2ccc(OC)cc2)nc(-c2ccncc2)n1`?
GPT2 inh: inactive; NPR1 antag: -7%; HEK cytotox: 32µM*; NIH3T3 tox: inconclusive; Luciferase inh: inactive

How did CC(=O)NC[C@H]1C[C@@H]2CCN1C[C@@H]2c1cc(-c2ccccc2)nc(C)n1 do in these assays?
GPT2 inh: 2%[88.5 µM]; NPR1 antag: 1%[70.6 µM]; HEK cytotox: -30%[172 µM]; NIH3T3 tox: inconclusive; Luciferase inh: inactive

How did O=[S+]1([O-])NC2(CCN(Cc3cccnc3)C2)CNc2ccccc21 (stereo not drawn) do in these assays?
GPT2 inh: inactive; NPR1 antag: -14%[70.6 µM]; HEK cytotox: -5%[172 µM]; NIH3T3 tox: -14%[138 µM]; Luciferase inh: inactive

What do the screens show for `COc1ccc(-c2cc([C@H]3CN4CC[C@H]3C[C@@H]4CNC(=O)c3ccc(C(C)(C)C)cc3)n(C)n2)cc1OC`?
GPT2 inh: -3%; NPR1 antag: 1%; HEK cytotox: 20µM*; NIH3T3 tox: inconclusive; Luciferase inh: inactive

How did COc1cc2c(cc1OCc1ccccc1)N(C(=O)COc1ccccc1)CC21CCN(C)CC1 do in these assays?
GPT2 inh: inactive; NPR1 antag: 0%; HEK cytotox: 28µM*; NIH3T3 tox: 22µM*; Luciferase inh: inactive

How did COc1ccc(C(=O)N2[C@H]3CC[C@@H]2c2cnc(C)nc2C3)c(OC)c1 do in these assays?
GPT2 inh: inconclusive; NPR1 antag: -7%; HEK cytotox: -12%; NIH3T3 tox: -10%; Luciferase inh: inactive

What do the screens show for `O=C1NCc2ccccc2CC12CCCN(Cc1cccnc1)C2` (stereo not drawn)?
GPT2 inh: inactive; HEK cytotox: -3%; NIH3T3 tox: 4%

How did O=C(O)c1ccnc2cc(C(OCCN3CCCCC3)c3ccccc3Cl)[nH]c12 (stereo not drawn) do in these assays?
GPT2 inh: -9%

What do the screens show for `Cn1nc(-c2ccc(F)cc2)cc1[C@H]1CN2CC[C@H]1C[C@@H]2CNC(=O)NCc1ccccc1`?
GPT2 inh: inactive; NPR1 antag: -16%; HEK cytotox: 25µM*; NIH3T3 tox: inconclusive; Luciferase inh: inactive

Results for COc1cc2c(cc1OCc1ccccc1)NC(=O)C21CCN(C(C)=O)CC1 ?
GPT2 inh: -21%[88.5 µM]; NPR1 antag: -3%[70.6 µM]; HEK cytotox: inconclusive; NIH3T3 tox: 40µM*; Luciferase inh: inconclusive

Results for NCc1cn(C[C@H]2CC3CCN2C[C@@H]3C(=O)N2CCCC2)nn1 (stereo partly drawn) ?
GPT2 inh: 1%[88.5 µM]; NPR1 antag: 3%[70.6 µM]; HEK cytotox: inconclusive; NIH3T3 tox: inactive; Luciferase inh: inactive

Results for Cc1ncccc1C(=O)N1[C@H]2CC[C@@H]1c1cnc(-c3ccc(F)cc3)nc1C2 ?
GPT2 inh: inactive; NPR1 antag: -29%; HEK cytotox: inconclusive; NIH3T3 tox: inconclusive; Luciferase inh: inactive

What do the screens show for `CC(C)NC(=O)N1CCC2(CC1)c1nccn1-c1ccccc1CN2C`?
GPT2 inh: 5%; NPR1 antag: 3%; HEK cytotox: 11%; NIH3T3 tox: inconclusive; Luciferase inh: inactive

Results for COc1ccc2c(c1OC)CN1CCc3cc4c(cc3C1C2)OCO4 (stereo not drawn) ?
GPT2 inh: -10%

What do the screens show for `CCOC(=O)Nc1ccc(NCc2c(C)cc(C)cc2C)cc1N`?
GPT2 inh: -4%

Results for Cn1cc(-c2cnc3[nH]cc(CC(=O)N4CCN(Cc5ccccc5)CC4)c3c2)cn1 ?
GPT2 inh: -4%[88.5 µM]; NPR1 antag: -8%[70.6 µM]; HEK cytotox: inconclusive; NIH3T3 tox: 40µM*; Luciferase inh: inconclusive

Results for CCNC(=O)NC[C@H]1C[C@@H]2CCN1C[C@@H]2c1cc(-c2ccc(N(C)C)cc2)nc(C)n1 ?
GPT2 inh: inactive; NPR1 antag: 7%[70.6 µM]; HEK cytotox: 100µM*; NIH3T3 tox: 100µM*; Luciferase inh: inactive

Results for COc1ccc(NC(=O)OC[C@H]2C[C@@H]3CCN2C[C@@H]3c2cc(-c3ccc(N(C)C)cc3)nc(C)n2)cc1 ?
GPT2 inh: inactive; NPR1 antag: -14%; HEK cytotox: 18µM*; NIH3T3 tox: 16µM*; Luciferase inh: inactive

How did CC(=O)Nc1ccc(S(=O)(=O)NC[C@H]2C[C@@H]3CCN2C[C@@H]3c2cc(-c3ccc(N(C)C)cc3)nc(C)n2)cc1 do in these assays?
GPT2 inh: inactive; NPR1 antag: -2%; HEK cytotox: 22µM*; NIH3T3 tox: 25µM*; Luciferase inh: inconclusive

Results for Cn1nc(C2CCCC2)cc1[C@H]1CN2CC[C@H]1C[C@@H]2CNS(=O)(=O)c1ccccc1 ?
GPT2 inh: -6%[88.5 µM]; NPR1 antag: 0%[70.6 µM]; HEK cytotox: 100µM*; NIH3T3 tox: 112µM*; Luciferase inh: inactive

How did Cc1cccc(C(=O)N2CCC3(CC2)c2nccn2-c2ccccc2CN3C)c1 do in these assays?
GPT2 inh: 4%; NPR1 antag: 0%; HEK cytotox: inconclusive; NIH3T3 tox: inactive; Luciferase inh: inactive

How did c1ccc(CC2CN3CCCC3CN2)cc1 (stereo not drawn) do in these assays?
GPT2 inh: -2%[88.5 µM]; HEK cytotox: inactive; NIH3T3 tox: -3%[174 µM]

Results for COc1ccc(-c2cc3c(cn2)CN(C)CCN3)cc1OC ?
GPT2 inh: -46%[88.5 µM]; NPR1 antag: -11%[70.6 µM]; HEK cytotox: -43%[172 µM]; NIH3T3 tox: inconclusive; Luciferase inh: inconclusive

What do the screens show for `CC[C@H]1CN2CC[C@H]1C[C@@H]2CNC(=O)Nc1ccc(Br)cc1`?
GPT2 inh: -4%[88.5 µM]; NPR1 antag: 7%[70.6 µM]; HEK cytotox: 3%[172 µM]; NIH3T3 tox: -13%[174 µM]; Luciferase inh: inactive

What do the screens show for `COc1cc2c(cc1OC1CCCC1)NC(=O)C21CCN(C(C)=O)CC1`?
GPT2 inh: inactive; NPR1 antag: -6%[70.6 µM]; HEK cytotox: -34%[172 µM]; NIH3T3 tox: inconclusive; Luciferase inh: inactive

Results for Cn1nc(-c2ccc(F)cc2)cc1[C@H]1CN2CC[C@H]1C[C@@H]2CNC(=O)c1cccs1 ?
GPT2 inh: inconclusive; NPR1 antag: -19%[70.6 µM]; HEK cytotox: 45µM*; NIH3T3 tox: 56µM*; Luciferase inh: inactive
